{"source": "PubChem BioAssay AID1032", "about": "(The Scripps Research Institute Molecular Screening Center, 2008)", "note": "The whole screen tested about 200,000 compounds, of which about 670 (0.34%) were called active. The full list was thinned out, with actives kept by preference. A number with no mark means an inactive call. Rule as the data show it: active = activation above about 22%; inactive = the rest.", "data": [{"biological_target": "Peroxisome proliferator-activated receptor gamma (Homo sapiens) (UniProt P37231)", "sequence (P37231 whole entry, looked up, the tested form may be a part)": "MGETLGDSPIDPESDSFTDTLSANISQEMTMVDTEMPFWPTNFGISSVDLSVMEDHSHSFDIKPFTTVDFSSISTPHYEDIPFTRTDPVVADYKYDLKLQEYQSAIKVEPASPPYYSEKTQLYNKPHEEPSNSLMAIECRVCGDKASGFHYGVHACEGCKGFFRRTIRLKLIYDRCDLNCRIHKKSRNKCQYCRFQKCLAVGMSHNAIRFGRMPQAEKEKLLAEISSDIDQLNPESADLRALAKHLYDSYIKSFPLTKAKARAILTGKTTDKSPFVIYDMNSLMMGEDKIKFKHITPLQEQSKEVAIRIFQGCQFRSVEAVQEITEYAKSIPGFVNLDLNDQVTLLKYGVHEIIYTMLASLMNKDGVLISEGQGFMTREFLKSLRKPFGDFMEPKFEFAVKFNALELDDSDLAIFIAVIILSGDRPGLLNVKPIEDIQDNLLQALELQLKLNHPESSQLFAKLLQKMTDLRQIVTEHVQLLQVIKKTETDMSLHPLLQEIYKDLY", "test": "agonists of PPARg-SRC-2 recruitment, primary screen, biochemical, HTS (AID 1032);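 also: 0% = vehicle and 100% = reference agonist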", "settings": "PPARgamma LBD-SRC-2 recruitment, at 8 µM, hits give high values", "values": [{"compound": "CSC1=NP(=S)(SC)N(C)c2nc3n(c21)CCC3", "note": "(stereo not given)", "activation": "76.2% (active)"}, {"compound": "O=C(Cc1ccccc1[N+](=O)[O-])N1CCN(Cc2ccc3c(c2)OCO3)CC1", "activation": "0.02%"}, {"compound": "COc1ccc(CN2C(=O)NC(=O)/C(=C\\c3ccc(OC)c(OC)c3OC)C2=O)cc1", "activation": "11%"}, {"compound": "COc1cc(-n2c(=S)[nH]c3ccc(C)cc3c2=O)c(Cl)cc1Cl", "activation": "24.8% (active)"}, {"compound": "O=C1NC(=O)N(c2ccccc2)C(=O)/C1=C/c1ccc([N+](=O)[O-])s1", "activation": "0.92%"}, {"compound": "CCN1CCN(c2ccc([N+](=O)[O-])cc2C#N)CC1", "activation": "6.97%"}, {"compound": "Cc1cccc2c(CCN)c[nH]c12", "activation": "0.78%"}, {"compound": "CC(C)CN1CCN(Cc2ccccc2C(F)(F)F)CC1CCO", "note": "(stereo not given)", "activation": "-9.41%"}, {"compound": "Cc1ccsc1C(=O)C1CCCN(Cc2ccc(O)cc2)C1", "note": "(stereo not given)", "activation": "4.16%"}, {"compound": "CN(C)/C=C(\\C=[N+](C)C)c1[nH]ncc1[N+](=O)[O-]", "activation": "3.67%"}]}]}
